Calls of active or inactive are those of the source. Rule for the calls: active = hit-call score of the fitted dose curve at least 0.9, where 1 is the maximum; inactive = score below 0.9.

Read-out in one assay: Phosphatase and tensin (PTEN), PTEN (gene 5728)
The assay can be described thus: LTEA_HepaRG_PTEN: Life Technologies and Expression Analysis (LTEA) Assay for Phosphatase and tensin (PTEN) using HepaRG (AID 2283523). Particulars: mRNA level, 48 h; actives raise or lower the signal. Summed up: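 Expression of PTEN is quantified in the human liver line HepaRG following two days of dosing (top concentration 100 uM, half-log dilutions, 0.5% DMSO). Values derive from bidirectional curve fitting relative to DMSO controls.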
As for `CC(C)CCCCCCc1ccc(O)cc1`, the call was inactive.

For `N#CSCSc1nc2ccccc2s1`, the compound was classed as inactive.

Consider `CC(=O)S[C@@H]1CC2=CC(=O)CC[C@]2(C)[C@H]2CC[C@@]3(C)[C@@H](CC[C@@]34CCC(=O)O4)[C@H]12`, for which the outcome was inactive.

With `O=C(c1ccc(O)cc1O)c1ccc(O)cc1O`, the result was inactive.

With `CCOC(=O)COc1cc(-n2ncc(C(F)(F)F)c(C)c2=O)c(F)cc1Cl`, the result was inactive.

On to `OB(O)O`, for which the result was inactive.

As for `CCCCOC(=O)[C@@H](C)Oc1ccc(Oc2ccc(C(F)(F)F)cn2)cc1`, the compound was called inactive.

In the case of `CC(C)(C)[C@@H](O)[C@@H](Cc1ccc(Cl)cc1)n1cncn1`, the compound was classed as inactive.

As for `CCCN(CCC)C(=O)SCC`, the compound was called inactive.

For `CCCCOC(=O)C(C)Oc1ccc(Oc2ccc(C(F)(F)F)cn2)cc1` (centres undefined), the call was inactive.

With `O=C(O)C1(C(=O)Nc2ccc(Cl)cc2Cl)CC1`, the compound was classed as inactive.

With `COC(=O)c1ccc(I)cc1S(=O)(=O)NC(=O)Nc1nc(C)nc(OC)n1`, the compound was called inactive.

As for `C=CCOC(Cn1ccnc1)c1ccc(Cl)cc1Cl` (centres undefined), the compound was classed as inactive.

For `C#C[C@]1(O)CC[C@H]2[C@@H]3CCC4=CC(=O)CC[C@@H]4[C@H]3CC[C@@]21CC`, the call was inactive.

With `C[C@]12C[C@H](O)[C@H]3[C@@H](CCC4=CC(=O)CC[C@@]43C)[C@@H]1CC[C@@H]2C(=O)CO`, the outcome was inactive.

Consider `C#CCOC(=O)[C@@H](C)Oc1ccc(Oc2ncc(Cl)cc2F)cc1`, for which the result was inactive.

`CCCCC(CC)CN1C(=O)C2C3C=CC(C3)C2C1=O` (centres undefined): the outcome was inactive.

Consider `O=C(O)c1ccccc1`, for which the result was inactive.

For the compound `CCN(CC)C(=O)c1cccc(C)c1`, the call was inactive.

Regarding `CCCN(CCC)c1c([N+](=O)[O-])cc(C(F)(F)F)c(N)c1[N+](=O)[O-]`, the result was inactive.

For the compound `Cc1nn(C)c(Oc2ccccc2)c1C=NOCc1ccc(C(=O)OC(C)(C)C)cc1`, the compound was classed as inactive.

On to `COC(=O)c1ccccc1C(=O)O`, for which the compound was classed as inactive.

`CCCOC(=O)c1ccc(C(=O)OCCC)nc1`: the compound was called inactive.

As for `CCCOC(=O)NCCCN(C)C`, the outcome was inactive.

As a reminder, the AC50 is the midpoint of the concentration-response curve, whichever way the signal moves. For the compound `O=C(Nc1ccc([N+](=O)[O-])cc1Cl)c1cc(Cl)ccc1O`, the AC50 was 4.53 µM (active).

Consider `CCC(C)OC(=O)N1CCCCC1CCO` (centres undefined), for which the result was inactive.

As to `S=C([S-])NCCNC(=S)[S-].[Mn+2]`, the AC50 was 4.48 µM (active).

Read-out in another assay: solute carrier (SLC22A1), SLC22A1 (gene 6580)
Description: LTEA_HepaRG_SLC22A1: Life Technologies and Expression Analysis (LTEA) Assay for solute carrier (SLC22A1) using HepaRG (AID 2283524).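 For AC50: differentiated human HepaRG liver cells in serum-free induction medium; TaqMan qRT-PCR normalized to ACTB GAPDH and POLR2A housekeeping genes.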 Conditions: mRNA level, 48 h; actives raise or lower the signal. Summed up: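 Transcript induction or suppression of SLC22A1 in human HepaRG cultures is scored after 48 h chemical treatment, with DMSO (0.5%) as baseline for bidirectional fitting. Concentrations span eight half-log points topping at 100 uM.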
On to `CC(C)CCCCCCc1ccc(O)cc1`, for which the call was inactive.

As to `N#CSCSc1nc2ccccc2s1`, the AC50 is 76.7 µM (active).

Regarding `CC(=O)S[C@@H]1CC2=CC(=O)CC[C@]2(C)[C@H]2CC[C@@]3(C)[C@@H](CC[C@@]34CCC(=O)O4)[C@H]12`, the concentration at half-maximal activity (AC50) is 55.5 µM (active).

On to `O=C(c1ccc(O)cc1O)c1ccc(O)cc1O`, for which the compound was called inactive.

Take `CCOC(=O)COc1cc(-n2ncc(C(F)(F)F)c(C)c2=O)c(F)cc1Cl`: the call was inactive.

As to `OB(O)O`, the compound was classed as inactive.

As to `CCCCOC(=O)[C@@H](C)Oc1ccc(Oc2ccc(C(F)(F)F)cn2)cc1`, the outcome was inactive.

As to `CC(C)(C)[C@@H](O)[C@@H](Cc1ccc(Cl)cc1)n1cncn1`, the result was inactive.

As for `CCCN(CCC)C(=O)SCC`, the call was inactive.

On to `CCCCOC(=O)C(C)Oc1ccc(Oc2ccc(C(F)(F)F)cn2)cc1` (centres undefined), for which the outcome was inactive.

`O=C(O)C1(C(=O)Nc2ccc(Cl)cc2Cl)CC1`: the AC50 was 74.3 µM (active).

Regarding `COC(=O)c1ccc(I)cc1S(=O)(=O)NC(=O)Nc1nc(C)nc(OC)n1`, the call was inactive.

Turning to `C=CCOC(Cn1ccnc1)c1ccc(Cl)cc1Cl` (centres undefined), the AC50 was 31.3 µM (active).

Take `C#C[C@]1(O)CC[C@H]2[C@@H]3CCC4=CC(=O)CC[C@@H]4[C@H]3CC[C@@]21CC`: the call was inactive.

For the compound `C[C@]12C[C@H](O)[C@H]3[C@@H](CCC4=CC(=O)CC[C@@]43C)[C@@H]1CC[C@@H]2C(=O)CO`, the compound was classed as inactive.

On to `C#CCOC(=O)[C@@H](C)Oc1ccc(Oc2ncc(Cl)cc2F)cc1`, for which the result was inactive.

Regarding `CCCCC(CC)CN1C(=O)C2C3C=CC(C3)C2C1=O` (centres undefined), the half-maximal activity concentration (AC50) was 78.3 µM (active).

Turning to `O=C(O)c1ccccc1`, the compound was called inactive.

With `CCN(CC)C(=O)c1cccc(C)c1`, the outcome was inactive.

Turning to `CCCN(CCC)c1c([N+](=O)[O-])cc(C(F)(F)F)c(N)c1[N+](=O)[O-]`, the AC50 was 27.2 µM (active).

Turning to `Cc1nn(C)c(Oc2ccccc2)c1C=NOCc1ccc(C(=O)OC(C)(C)C)cc1`, the AC50 was 12.3 µM (active).

For `COC(=O)c1ccccc1C(=O)O`, the result was inactive.

`CCCOC(=O)c1ccc(C(=O)OCCC)nc1`: the result was inactive.

On to `CCCOC(=O)NCCCN(C)C`, for which the outcome was inactive.

Turning to `O=C(Nc1ccc([N+](=O)[O-])cc1Cl)c1cc(Cl)ccc1O`, the AC50 is 5.5 µM (active).

As to `CCC(C)OC(=O)N1CCCCC1CCO` (centres undefined), the compound was classed as inactive.

For the compound `S=C([S-])NCCNC(=S)[S-].[Mn+2]`, the AC50 was 2.8 µM (active).

The values are drawn from PubChem BioAssay (EPA / NIEHS).
